# TDP-43 yeast inh: inhibitors of TDP-43 toxicity in yeast; TDP-43 expressing yeast growth rescue, BacTiter-Glo, 24 h; Potency, µM (highest dose often 46.1 µM), hits mostly activators; 1.8% of 410,000 active; also: nearly all actives have a fitted effect of over 50% in size
#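 Luminescence from BacTiter-Glo reports growth of TDP-43-expressing yeast after 24 hr at 30 deg C with compound. Cells were raffinose-pregrown to mid-log, then seeded in galactose medium at OD600=0.02.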
# aSyn rescue: rescues yeast growth from alpha-synuclein toxicity. Potency, µM (doses to about 46.1 µM), actives largely listed as activators. AID 652106. Yeast expressing alpha-synuclein, growth rescue, BacTiter-Glo, 24 h. 0.14% of 370,000 active; also: nearly all actives have a fitted effect of over 65% in size
#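 Galactose-induced alpha-syn yeast (OD600=0.02, raffinose-pregrown) + pinned cpd, 24 hr, 30 deg C; growth by BacTiter-Glo luminescence. Growth restoration scores as activation.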
# FUS suppressor: FUS proteinopathy suppression in yeast | AID 1347120 | 0.24% of 390,000 active | Potency, µM (doses to about 76.6 µM), actives largely listed as activators | S. cerevisiae FUS-expressing, growth rescue, OD600, 24 h; also: nearly all actives have a fitted effect of over 55% in size
#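 Yeast FUS proteinopathy model; galactose-induced FUS (2%), starting OD 0.005. Cpds in dilution series, 24hr, 30C, 99% humidity. Abs 600 nm growth. Pos ctrl CP55940 (top 92uM final); neg ctrl DMSO.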
# Abeta rescue: restores growth of yeast expressing A-beta42 peptide | yeast expressing A-beta42, growth rescue, OD600, 48 h; response scale: 0% DMSO, 100% iron-clioquinol control | Potency, µM (highest dose often 46.1 µM), actives largely listed as activators | 0.063% of 410,000 active | AID 1347071; also: nearly all actives have a fitted effect of over 55% in size
#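 Growth rescue measured by 600 nm absorbance after 48 h yeast culture at 30 C with compound. Values normalized between DMSO and an equimolar ferric chloride plus clioquinol control.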
# Hits are given with their value; n = inactive; u = inconclusive; x = not tested or not shown; [ ] = dose if it differs, or a comment. An excerpt weighted towards active compounds, which were near 2.1% of everything screened. Calls follow the shape of the dose curve; as a rule, active = well fitted curve in the direction sought with a large enough effect; inconclusive = small, poorly fitted or top-dose-only effect, or another doubt; inactive = no such curve, though single readings can be large; an effect the other way counts as inactive or inconclusive.
SMILES,TDP-43 yeast inh,aSyn rescue,FUS suppressor,Abeta rescue
Cc1ccc(S(=O)(=O)N2CCCC2=O)c(C)c1N(C)S(C)(=O)=O,n,n,n,n
CCOc1cccc(/C=C(/C#N)c2nc3ccccc3[nH]2)c1OCC(=O)O,n,n,n,n
COc1ccc(NC(=O)c2ccco2)cc1NC(=O)COc1cc(C)ccc1C(C)C,n,x,n,n
COc1ccc(NC(=O)CCCn2c(=O)c3sccc3n(Cc3ccccc3C)c2=O)cc1,n,n,x,n
CC(=O)c1ccc(N2CCN(c3ncnc4c3nc3n4CCCC3)CC2)cc1,n,x,n,n
COc1ccc(Cn2c(SCC(N)=O)nc3c(sc4ccccc43)c2=O)cc1,n,x,n,n
N#C/C(=C\c1ccc(Cl)cc1)C(=O)Nc1cccnc1,n[1.82 µM],n,n,13µM
CCCCOc1ccc(C(=O)N2CCC(c3nc4ccccc4o3)CC2)cc1,28µM,x,n,n
Cn1nc(-c2ccccc2F)c2cc(C(=O)Nc3ccc4c(c3)OCCO4)sc21,16µM,n,n,n
CC(Oc1ccc(C#N)cc1)C(=O)NC1CCCC1 (stereo unspecified),n,n,n,n
O=C(CN1C(=O)CC(c2ccco2)Sc2ccccc21)Nc1ccccc1F (stereo unspecified),32µM,n,n,n
CCOC(=O)CCSc1nc2c(c(C(F)(F)F)c1C#N)CCC2,13µM,n,n,n
Cc1ccccc1CSCc1ccc(C(=O)NCCc2ccccc2)o1,35µM,n,n,n
CC(=O)c1ccc(C(=O)N(CCCN(C)C)c2nc3c(C)c(C)ccc3s2)cc1,n,x,n,n
Cn1cc(Cl)c(/C(N)=N/OC(=O)c2ccccc2C(F)(F)F)n1,20µM,n,n,n
Cc1ccc(C(=O)N2N=C(c3ccccc3)CC2(O)C(F)(F)F)o1 (stereo unspecified),n[0.397 µM],n,n,n
CN(CC1COc2ccccc2O1)C(=S)Nc1ccccc1 (stereo unspecified),12.6µM,n,n,u
COc1ccc(Cc2c(-c3cccc(Cl)c3)nc3ccc(Cl)cn23)c(C)c1,35µM,n,n,n
Cc1ccc(C(C(=O)NCC2CCCO2)N(C(=O)c2snc(C(N)=O)c2N)c2ccc(F)cc2)o1 (stereo unspecified),n,n,n,n
Cc1ccc2nc(-c3ccccc3)c(CN3CCN(c4ccccc4F)CC3)n2c1,n,n,n,n
COc1cc(Cl)ccc1OCc1cc(C(=O)NCc2cc(C(C)C)no2)no1,11µM,n,x,n
O=C(c1ccc2c(c1)OCO2)N1CCN(S(=O)(=O)c2ccc(Br)cc2Cl)CC1,18µM,n,n,n
COc1ccc(CCNS(=O)(=O)c2ccc(-n3cnnn3)c(OC)c2)cc1OC,n,n,n,n
CC(C)CNc1ncnc2onc(-c3ccc(Cl)cc3)c12,11µM,x,n,n
COc1cccc(/C(=N/O)C2CC2c2ccc(Cl)cc2)c1 (stereo unspecified),15.8µM,n,n,n
SMILES,TDP-43 yeast inh,aSyn rescue,FUS suppressor,Abeta rescue
Cc1cccc(NC(=O)c2ccc(N3CCOCC3)c([N+](=O)[O-])c2)n1,u,n,n,n
CC(=O)N1CCc2c(sc3c2c(=O)n(Cc2ccccc2)c(=O)n3Cc2ccccc2F)C1,n,x,n,n
COc1cccc(Cc2nc3ccccc3nc2SCC(=O)N2CCCCC2C)c1 (stereo unspecified),35µM,x,u,n
Cc1ccc(N2C(=O)c3ccccc3C2Nc2ccc(S(=O)(=O)N3CCCCC3)cc2)nc1 (stereo unspecified),u,n,35.5µM,n
COc1cc(OC)cc(C(=O)Nc2nc(-c3nnn(-c4ccc(F)c(Cl)c4)c3C)ns2)c1,n,x,n,n
CC12CCC(C(=O)Nc3cccc(Cl)c3)(C(Br)C1=O)C2(C)C (stereo unspecified),20µM,n,x,n
O=C(C1CCCCC1)N(Cc1nc2sc3c(c2c(=O)[nH]1)CCCC3)Cc1cccs1,n,n,n,n
CC(C)c1nnc(NC(=O)c2nc(S(=O)(=O)Cc3ccccc3)ncc2Cl)s1,8.9µM,n,n,n
CC(=O)c1ccc2c(c1)CC1(C2)Cc2cc3c(cc2C1)C(=O)CC3 (stereo unspecified),16µM,n,x,n
Cc1c(C(=O)N2CCCCC2C)sc2ncnc(N3CCc4ccccc4C3)c12 (stereo unspecified),u,n,n,n
COc1cccc(-c2nc(CS(=O)(=O)CC(=O)NC3CC3)c(C)o2)c1,n,n,n,n
COC(=O)[C@@H]1[C@@H](C)OC(=O)N[C@H]1c1ccccc1,n,n,n,n
N#CCSc1nc2c(cc1C#N)CCCCCC2,16µM,n,n,n
COc1cc(C)c(S(=O)(=O)N2CCCC2)cc1C,n,14.1µM,n,u
O=CNc1cc(-c2cccc(F)c2)cn2c(-c3ccc(F)c(Cl)c3)cnc12,16µM,n,n,n
Cc1cc(NC(=O)c2ccc(Br)cc2)nc(C)n1,15.8µM,n,n,n
Cc1cc(C)c(NC(=O)/C=C\C(=O)O)c([N+](=O)[O-])c1,15.8µM,n,n,n
O=c1[nH]c(CSc2nc(-c3ccccc3)cs2)nc2ccccc12,n,n,n,n
Fc1ccc(Nc2nnc(C(F)(F)F)s2)cc1,13µM,n,n,n
CC1CN(c2nc3c(c(=O)n(Cc4ccc(Cl)c(Cl)c4)c(=O)n3C)n2C)CC(C)O1 (stereo unspecified),25.1µM,n,u,n
CCOC(=O)/C(C#N)=C\c1cn(C)c2ccccc12,n,n,n,n
CCOC(=O)c1c(C)[nH]c(C)c1C(=O)COC(=O)CSc1ccc(C)cc1,n,n,u,n
Cn1nc(C(=O)N2CCN(c3ccc(F)cc3)CC2)c2c1-c1ccccc1SC2,n,x,n,n
CCOC(=O)C1CCCN(C(=O)c2sc3nc(C)nc(N(CC)CC)c3c2C)C1 (stereo unspecified),n,n,n,n
COc1ccc(N(C)C(=O)C2CCN(S(=O)(=O)c3cccc4nonc34)CC2)cc1,n,n,n,n
SMILES,TDP-43 yeast inh,aSyn rescue,FUS suppressor,Abeta rescue
COC(=O)C(=Cc1ccccc1[N+](=O)[O-])C(=O)OC,16µM,n,n,n
CCOC(=O)C1CCCN(C(=O)c2ccc(C)c(NC(=O)c3nsc4ccccc34)c2)C1 (stereo unspecified),u,x,u,n
COC(=O)c1cc(Br)cn1S(=O)(=O)c1ccccc1,n,n,n,n
Cc1cccc(C(=O)N2CCC(=O)N(C(COCc3ccc(Cl)cc3)Cc3ccccc3)CC2)c1 (stereo unspecified),35µM,u,u,n
O=C(Oc1ccc(=O)n(-c2ccccc2)n1)c1ccc(F)cc1,22µM,n,n,n
O=S(=O)(NNC(=S)Nc1ccc(S(=O)(=O)Nc2ncccn2)cc1)c1ccc(Br)cc1,4µM,u,n,n
CCn1c(/C(C#N)=N/O)nc2ccccc21,n,n,n,n
COCCN(CCOC)Cc1cc(=O)oc2cc3c(cc12)CCC3,n,n,n,n
C[C@H]1O[C@H](O[C@H]2[C@H](O[C@@H]3CC[C@@]4(C)C(CC[C@]5(C)C4CC=C4[C@@H]6CC(C)(C)CC[C@]6(C(=O)O[C@@H]6O[C@H](CO)[C@@H](O)[C@H](O)[C@H]6O)CC[C@]45C)C3(C)C)O[C@H](C(=O)O)[C@@H](O)[C@@H]2O)[C@@H](O)[C@@H](O)[C@@H]1O (stereo partly specified),n,n,u,n
CCC12CC3CC(C1)CC(C(=O)O)(C3)C2,14.1µM,n,n,n
COc1ccccc1Cn1cccc1C=O,n,n,n,n
